High-throughput results: PubChem BioAssay, National Center for Advancing Translational Sciences (NCATS)
Most compounds without a hit are left out; they make up all but 2.4% or so of the library.
D2 PAM-1 = D2 dopamine receptor (human) potentiation. 340,000 tested, 0.34% active. P14416. HEK293 T-REx D2, calcium flux, EC20 dopamine potentiation. potentiation, % at 10 µM. AID 485347;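 active means potentiation over 3 SD above the plate norm, cut at about 30% in these data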; further: 0% is about no effect
Target sequence (P14416 whole entry, looked up): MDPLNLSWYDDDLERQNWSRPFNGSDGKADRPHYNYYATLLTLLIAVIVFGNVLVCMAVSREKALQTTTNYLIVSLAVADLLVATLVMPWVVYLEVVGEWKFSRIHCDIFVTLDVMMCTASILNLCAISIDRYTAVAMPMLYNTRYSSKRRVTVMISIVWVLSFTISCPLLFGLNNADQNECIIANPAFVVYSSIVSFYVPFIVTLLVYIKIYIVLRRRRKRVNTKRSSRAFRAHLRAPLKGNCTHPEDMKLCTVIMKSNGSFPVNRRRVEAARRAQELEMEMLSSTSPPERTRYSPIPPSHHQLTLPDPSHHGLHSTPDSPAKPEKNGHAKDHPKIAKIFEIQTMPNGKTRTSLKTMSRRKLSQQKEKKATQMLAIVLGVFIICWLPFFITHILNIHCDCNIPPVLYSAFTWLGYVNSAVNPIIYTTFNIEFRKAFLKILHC
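Potentiation of an EC20 dopamine calcium response is measured in a force-coupled, tetracycline-inducible Hek293 Trex D2 line. Compound-only kinetic reads over 180 s flag agonists before dopamine addition.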
D2 PAM-2 = positive allosteric modulators of human D2 dopamine receptor | P14416 | DiscoveRx D2 beta-arrestin cells, luminescence, 90 min; 100% = 57 uM dopamine signal | potentiation, % (no concentration beside the values) | 360,000 tested, 0.23% active | AID 624464; in the data active means potentiation above about 50%
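PathHunter D2 cells, attached overnight at 37 deg C, received compound in DMSO plus dopamine at EC20 (50 nM final) for 90 min at 37 deg C. Beta-arrestin recruitment was read as luminescence after 1 h with detection reagent at ambient temperature.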
D2 ag-1 = agonists of human D2 dopamine receptor. P14416. HEK293 T-REx D2 cells, calcium flux agonist mode. activation, % at 2 µM. 340,000 tested, 0.53% active. AID 485358;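 active means activation over 3 SD above normal in the single-dose calcium agonist read, cut at about 30% in these data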; further: 0% is about no effect
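Agonism scored from kinetic calcium signal (1 read/sec, 180 s) following compound pin transfer, after a 10 s baseline. Cells: HEK293 Trex line expressing inducible D2 receptor coupled to calcium, dye-loaded after overnight culture at 30 C.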
D2 ag-2 = activates the human D2 dopamine receptor. 360,000 tested, 0.084% active. DiscoveRx PathHunter D2 beta-arrestin, luminescence, 90 min; 100% = 57 uM dopamine signal. activation, % (concentration not given with the values). AID 624465. P14416; in the data active means activation above about 40%
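Agonist mode: compounds alone added to overnight-plated D2 PathHunter cells for 90 min at 37 C, with 57 uM final dopamine (EC100) defining full response. Beta-arrestin recruitment detected by chemiluminescent reagent, read after 1 h at ambient temperature.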
D2 antag = D2 dopamine receptor (human) antagonism | inhibition, % at 10 µM | 340,000 tested, 2% active | P14416 | HEK293 TREx D2 cells, calcium flux, dopamine EC80; in the data active means inhibition above about 30%; inactive means below that, where a call was filed; further: 0% is about no effect
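Calcium mobilization kinetics were recorded at 1 s intervals in tetracycline-induced HEK293 T-REx D2 cells, first for 180 s after compound addition and then 180 s after EC80 dopamine.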
An asterisk follows results filed as active; ! = a repeat was not active.

Results for CCCCN(Cc1ccccc1)S(=O)(=O)c1ccc2c(c1)CC(C)N2C(=O)CC (centres undefined) ?
D2 PAM-1: 20; D2 ag-1: 0

How did COc1ccc(N2CCN(C(=O)CCNS(=O)(=O)c3ccc(Br)s3)CC2)cc1 do in these assays?
D2 PAM-1: 86*; D2 PAM-2: -6; D2 ag-1: 1; D2 ag-2: -1; D2 antag: 3

Results for COc1ccc(C(=O)CCN2CCN(c3ccccc3OC)CC2)cc1 ?
D2 PAM-1: -3; D2 PAM-2: -15; D2 ag-1: -1; D2 ag-2: -3; D2 antag: -7

What do the screens show for `CCN=C1S/C(=C\c2ccc(N3CCOCC3)cc2C)C(=O)N1CC`?
D2 PAM-1: -7; D2 PAM-2: -8; D2 ag-1: 3; D2 ag-2: 1; D2 antag: -5

How did Cc1onc(-c2c(Cl)cccc2Cl)c1C(=O)NCCCN1CCOCC1 do in these assays?
D2 PAM-1: -22; D2 PAM-2: 3; D2 ag-1: 0; D2 ag-2: -3; D2 antag: 43*

What do the screens show for `Cc1ccc(CN2CC(C(=O)O)CC2=O)cc1` (centres undefined)?
D2 PAM-1: 30*; D2 PAM-2: -6; D2 ag-1: 1; D2 ag-2: -1; D2 antag: 14

Results for Cc1ccc2c(c1)cc1c(=O)n(Cc3cccc(Cl)c3)nc(C)n12 ?
D2 PAM-1: 5; D2 ag-1: 0

Results for Cc1ccc2c(c1)cc1c(=O)n(CC(=O)NCc3ccco3)nc(C)n12 ?
D2 PAM-1: -7; D2 ag-1: 0

What do the screens show for `CCNc1nc(N)c(C(=C(C#N)C#N)c2ccccc2)s1`?
D2 PAM-1: -18; D2 PAM-2: -39; D2 ag-1: -1; D2 ag-2: -3; D2 antag: 45*

What do the screens show for `CC(C)n1nnnc1SCC(=O)N1N=C(c2cccs2)CC1c1cccs1` (centres undefined)?
D2 PAM-1: -16; D2 PAM-2: 25; D2 ag-1: 0; D2 ag-2: 3; D2 antag: 39*

Results for CCn1nc(C)c(CCN(C)C(=O)Nc2cc(C)cc(C)c2)c1C ?
D2 PAM-1: 20

How did O=C(COC(=O)/C=C/c1cccs1)NC(c1ccccc1)c1ccccc1 do in these assays?
D2 PAM-1: -5; D2 PAM-2: 15; D2 ag-1: -2; D2 ag-2: 0; D2 antag: -2

How did O=C(NCc1ccc(Cl)cc1)C1CCN(c2cnccn2)CC1 do in these assays?
D2 PAM-1: -18; D2 PAM-2: -2; D2 ag-1: -1; D2 ag-2: -3; D2 antag: 4

How did CCOC(=O)CC1=C(C(=O)OCC)C(c2cccnc2)C(C#N)=C(N)O1 (centres undefined) do in these assays?
D2 PAM-1: 2; D2 PAM-2: -4; D2 ag-1: 0; D2 ag-2: -1; D2 antag: -1

Results for COc1ccc(NC(=O)c2cnc(SC)nc2C)c(OC)c1 ?
D2 PAM-1: 19; D2 PAM-2: 0; D2 ag-1: 1; D2 ag-2: -1; D2 antag: 38*

What do the screens show for `COc1cc(C(=O)NCC(=O)N/N=C/c2ccc(-c3cccc([N+](=O)[O-])c3)o2)cc(OC)c1OC`?
D2 PAM-1: -24; D2 PAM-2: -12; D2 ag-1: -1; D2 ag-2: -6; D2 antag: 50*

How did CCOCCCn1c(SCC(=O)Nc2ccc(F)cc2)nc2c(sc3ccccc32)c1=O do in these assays?
D2 PAM-1: 8; D2 ag-1: 0

What do the screens show for `CC(Cc1ccco1)NC(=O)c1ccc(C(F)(F)F)cc1` (centres undefined)?
D2 PAM-1: -12; D2 PAM-2: -14; D2 ag-1: -1; D2 ag-2: -3; D2 antag: 32*

Results for Cc1cc(C)c(C)c(OCCOCCN2CCN(C)CC2)c1 ?
D2 PAM-1: 3; D2 PAM-2: -23; D2 ag-1: -1; D2 ag-2: -5; D2 antag: -12

How did Cc1nn(C)c(C)c1S(=O)(=O)N1CCC(C(=O)NCCC2=CCCCC2)CC1 do in these assays?
D2 PAM-1: -7; D2 PAM-2: -9; D2 ag-1: -1; D2 ag-2: -2; D2 antag: 30*

How did O=C(Nc1ccccc1)N(Cc1cccs1)c1ccc(F)cc1 do in these assays?
D2 PAM-1: 6; D2 ag-1: 0

What do the screens show for `COc1ccc(-c2cc(=O)c3cc(C)ccc3[nH]2)cc1`?
D2 PAM-1: -9; D2 PAM-2: -21; D2 ag-1: 0; D2 ag-2: -4; D2 antag: 14

How did COc1ccc(CCn2cc3c(c2-c2ccccc2Br)c(=O)n(C)c(=O)n3C)cc1OC do in these assays?
D2 PAM-1: 2; D2 ag-1: 2

How did Cc1[nH]n(-c2ccccc2)c(=O)c1/C=N/N(C)c1ccccc1 do in these assays?
D2 PAM-1: -6; D2 PAM-2: 74*; D2 ag-1: -1; D2 ag-2: 10; D2 antag: -15

Results for O=c1[nH]c2ccccc2nc1/C=C(\O)c1cccs1 ?
D2 PAM-1: -2; D2 PAM-2: -7; D2 ag-1: 65*; D2 ag-2: -2; D2 antag: 2

Results for OC(CN1CCN(c2ccccc2Cl)CC1)c1ccccc1 (centres undefined) ?
D2 PAM-1: -21; D2 PAM-2: -12; D2 ag-1: 7; D2 ag-2: 2; D2 antag: 86*

Results for Cn1c(/C(C#N)=C/c2ccccc2Br)nc2ccccc21 ?
D2 PAM-1: -20; D2 ag-1: -2

How did O=C(CNS(=O)(=O)c1ccccc1)OCC(=O)c1ccc(F)cc1 do in these assays?
D2 PAM-1: 36*; D2 PAM-2: -6; D2 ag-1: -2; D2 ag-2: -4; D2 antag: -16

What do the screens show for `COc1cccc2c(C)cc3nnc(SCC(=O)Nc4ccc(C)cc4)n3c12`?
D2 PAM-1: -16; D2 ag-1: -2

How did Cc1c(C(=O)CN2CCSCC2)c2ccccc2n1C do in these assays?
D2 PAM-1: -3; D2 PAM-2: -23; D2 ag-1: -2; D2 ag-2: -2; D2 antag: 4

What do the screens show for `CCCCN(C(=O)c1c(CC)noc1C)c1c(N)n(CC(C)C)c(=O)[nH]c1=O`?
D2 PAM-1: -8; D2 PAM-2: 15; D2 ag-1: 0; D2 ag-2: 2; D2 antag: 2

What do the screens show for `CC(Sc1nnc(-c2cccnc2)n1N)C(=O)N1CCOCC1` (centres undefined)?
D2 PAM-1: -9; D2 PAM-2: -8; D2 ag-1: 0; D2 ag-2: 0; D2 antag: 8

What do the screens show for `Cc1ccc(C)c(Cn2c(=O)n(CCCC(=O)NCCc3ccc(Cl)cc3)c(=O)c3ccccc32)c1`?
D2 PAM-1: 3

What do the screens show for `COc1ccc(CN2CCN(Cc3ccco3)CC2)cc1`?
D2 PAM-2: -10; D2 ag-2: 0
